HSF-1 act = increases HSF-1 driven luciferase reporter signal; NIH3T3-HGL HSF-1 luciferase reporter, MG132, 8 h; 100% = twice DMSO control signal; activation, % at 9 µM; 300,000 tested, 1.7% active;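 active = mean replicate activation of at least 50% with a set share of replicates each reaching 50%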
TROY signal inh = inhibitors of TROY-dependent NF-kB signaling; Q293 LMP1-TROYcd NF-kB luciferase reporter, 4 h; inhibition, % at 10 µM; 360,000 tested, 0.98% active; AID 1347056;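 active = compounds whose plate-normalised and pattern-corrected inhibition of the luciferase reporter signal at the single screening dose is 50% or more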
HSP90 inh = blocks HSP90-mediated luciferase refolding in reticulocyte lysate; inhibition, % at 5.6 µM; Rabbit reticulocyte lysate, luciferase refolding luminescence, 3 h; AID 1789; 290,000 tested, 0.91% active;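 active = inhibition above the screen-wide mean plus 3 SD, computed separately per campaign, cut at about 16% in these data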;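 note: inhibitors lower the luminescence because luciferase stays unfolded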
TWEAK-Fn14 inh = TWEAK-Fn14 signaling inhibition; 360,000 tested, 2% active; TWEAK-stimulated Fn14 reporter cells, luciferase luminescence, 8 h; inhibition, % at 10 µM; AID 1159606; in the data active = inhibition above about 50%
HSF1 inhib = HSF1 inhibition. activity change, negative = inhibition, % at 7.5 µM (by protocol). 300,000 tested, 0.77% active. NIH3T3-HGL HSE-luciferase, MG132-induced, luminescence 8 h; stronger effect = lower value. AID 2098;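 active = more than half of replicate wells show activity change below -50%, luminescence cut by over half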;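 note: luciferase reports HSF-1 transcriptional activity via heat shock element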
LMP1 NFkB inh = inhibitors of Epstein-Barr LMP1-induced NF-kappaB reporter; 350,000 tested, 0.69% active; inhibition, % at 12.5 µM; LMP1-induced NF-kappaB luciferase reporter cells, luminescence; in the data active = inhibition above about 41%
Numbers stand for hits. Shown are actives, neighbours in structure and some others; about 4.7% of the full set was active somewhere.

How did CCN(/N=C/C=C/c1ccccc1)c1cc(=O)n(C)c(=O)[nH]1 do in these assays?
HSF-1 act: 69; TROY signal inh: inactive; HSP90 inh: inactive; TWEAK-Fn14 inh: inactive; HSF1 inhib: inactive; LMP1 NFkB inh: inactive

What do the screens show for `CCN(CC)CCC(=O)N1c2ccccc2CCc2ccc(NC(=O)OC)cc21`?
HSF-1 act: inactive; TROY signal inh: inactive; HSP90 inh: inactive; TWEAK-Fn14 inh: inactive; HSF1 inhib: inactive; LMP1 NFkB inh: inactive

What do the screens show for `Brc1cnc2nc(SC/C=C/c3ccccc3)[nH]c2c1`?
HSF-1 act: 62.2; TROY signal inh: inactive; HSP90 inh: inactive; TWEAK-Fn14 inh: inactive; HSF1 inhib: inactive; LMP1 NFkB inh: inactive

Results for CCc1nnc(NC(=O)CSc2ccc(-c3nc4ccc(C)cc4[nH]3)cn2)s1 ?
HSF-1 act: 68; TROY signal inh: inactive; HSP90 inh: inactive; TWEAK-Fn14 inh: inactive; HSF1 inhib: inactive; LMP1 NFkB inh: inactive

What do the screens show for `Cc1ccc(N=N/C(=C\O)C(=O)c2ccc(Cl)cc2)cc1`?
HSF-1 act: inactive; TROY signal inh: inactive; HSP90 inh: inactive; TWEAK-Fn14 inh: inactive; HSF1 inhib: -64.3; LMP1 NFkB inh: inactive

Results for Cc1ccc2c(C(=O)CSc3ccccc3)c(C)[nH]c2c1 ?
HSF-1 act: 55; TROY signal inh: inactive; HSP90 inh: inactive; TWEAK-Fn14 inh: inactive; HSF1 inhib: inactive; LMP1 NFkB inh: inactive

Results for BrC(/C=C\c1ccccc1)=N/Nc1nc(N2CCOCC2)nc(N2CCOCC2)n1 ?
HSF-1 act: 176; TROY signal inh: inactive; HSP90 inh: inactive; TWEAK-Fn14 inh: inactive; HSF1 inhib: inactive; LMP1 NFkB inh: inactive

What do the screens show for `CCCCNC(=O)C1(C)CCCCN1Cc1ccccc1-c1ccccc1` (stereo not given)?
TROY signal inh: inactive; TWEAK-Fn14 inh: inactive

How did O=C(O)C1CCCCC1C(=O)Nc1ccc2c(c1)CCC2 (stereo not given) do in these assays?
HSF-1 act: 123; TROY signal inh: inactive; HSP90 inh: inactive; TWEAK-Fn14 inh: inactive; HSF1 inhib: inactive; LMP1 NFkB inh: inactive

How did CCn1cc(Cl)c(C(=O)N2N=C(c3ccc4ccccc4c3)CC2c2ccccc2O)n1 (stereo not given) do in these assays?
HSF-1 act: inactive; TROY signal inh: inactive; HSP90 inh: inactive; TWEAK-Fn14 inh: 72; HSF1 inhib: inactive; LMP1 NFkB inh: inactive

How did O=c1cc(-c2ccccc2)nc2c(-c3ccccc3)c(C(F)(F)F)[nH]n12 do in these assays?
HSF-1 act: inactive; TROY signal inh: 56.3; HSP90 inh: inactive; TWEAK-Fn14 inh: inactive; HSF1 inhib: inactive

Results for CC(c1ccco1)N(C(=O)c1cc(Cl)cc(Cl)c1)c1ccccn1 (stereo not given) ?
HSF-1 act: inactive; TROY signal inh: inactive; HSP90 inh: inactive; TWEAK-Fn14 inh: inactive; HSF1 inhib: inactive; LMP1 NFkB inh: inactive

What do the screens show for `Fc1cccc(-c2cc3nc4c(c(N5CCC6(CC5)OCCO6)n3n2)CCCC4)c1`?
HSF-1 act: inactive; TROY signal inh: inactive; HSP90 inh: inactive; TWEAK-Fn14 inh: 54; HSF1 inhib: inactive; LMP1 NFkB inh: inactive

How did O=c1cc(Nc2ccc3c(c2)OCCO3)[nH]c(=O)n1Cc1ccc(F)cc1 do in these assays?
HSF-1 act: inactive; TROY signal inh: 50.6; HSP90 inh: inactive; TWEAK-Fn14 inh: 69.5; HSF1 inhib: inactive; LMP1 NFkB inh: inactive

What do the screens show for `CC(C)[C@H](NC(=O)OCc1ccccc1)C(=O)OCC(=O)N1C(C)CCCC1C` (stereo not given in full)?
TROY signal inh: inactive; TWEAK-Fn14 inh: inactive; LMP1 NFkB inh: inactive

How did CC1=C(C(=O)N2CCOCC2)CC(CC(=O)NCCCN(C)C)C(=O)N1Cc1ccc(F)cc1 (stereo not given) do in these assays?
TROY signal inh: inactive; TWEAK-Fn14 inh: inactive

How did CCC(C)c1ccccc1NC(=O)COC(=O)c1ccc2[nH]c3c(c2c1)CCCC3 (stereo not given) do in these assays?
HSF-1 act: inactive; TROY signal inh: 56.0; HSP90 inh: inactive; TWEAK-Fn14 inh: 97.6; HSF1 inhib: inactive; LMP1 NFkB inh: inactive

How did CC(=O)c1c(C)[nH]c(C2=NNC(=NC(C)(C)C)SC2)c1C do in these assays?
HSF-1 act: inactive; TROY signal inh: inactive; HSP90 inh: inactive; TWEAK-Fn14 inh: inactive; HSF1 inhib: inactive; LMP1 NFkB inh: inactive

What do the screens show for `COc1cc(NC(=O)CN(C)S(=O)(=O)c2ccc3c(c2)CC(C)N3C(C)=O)cc(OC)c1` (stereo not given)?
HSF-1 act: inactive; TROY signal inh: inactive; HSP90 inh: inactive; TWEAK-Fn14 inh: inactive; HSF1 inhib: -84; LMP1 NFkB inh: inactive

How did Nc1ncc(-c2ccccc2)c(-c2ccc(O)cc2O)n1 do in these assays?
HSF-1 act: inactive; TROY signal inh: inactive; HSP90 inh: inactive; TWEAK-Fn14 inh: inactive; HSF1 inhib: inactive; LMP1 NFkB inh: inactive

Results for CC1(C)CC2CC(C)(CN2C(=O)CCCN2C(=O)c3ccccc3C2=O)C1 (stereo not given) ?
HSF-1 act: inactive; TROY signal inh: inactive; HSP90 inh: inactive; TWEAK-Fn14 inh: inactive; HSF1 inhib: -56.6; LMP1 NFkB inh: inactive

How did CCCc1nnc(NC(=O)CCC(=O)N2CCN(S(=O)(=O)c3ccc(F)cc3)CC2)s1 do in these assays?
HSF-1 act: inactive; TROY signal inh: inactive; HSP90 inh: inactive; TWEAK-Fn14 inh: inactive; HSF1 inhib: -86; LMP1 NFkB inh: inactive

Results for CN1CCN(CCCNC(=O)c2ccc3c(c2)N(Cc2ccc(F)cc2)CCS3)CC1 ?
HSF-1 act: inactive; TROY signal inh: inactive; HSP90 inh: inactive; TWEAK-Fn14 inh: inactive; HSF1 inhib: inactive; LMP1 NFkB inh: 67.4

Results for CC(C)c1ccc(C(=O)NCCCN2CCOCC2)cc1 ?
HSF-1 act: inactive; TROY signal inh: inactive; HSP90 inh: inactive; TWEAK-Fn14 inh: inactive; HSF1 inhib: inactive; LMP1 NFkB inh: inactive

What do the screens show for `CCn1cc([N+](=O)[O-])c(C(=O)N2N=C(c3ccc4ccccc4c3)CC2c2ccccc2O)n1` (stereo not given)?
HSF-1 act: inactive; TROY signal inh: inactive; HSP90 inh: inactive; TWEAK-Fn14 inh: inactive; HSF1 inhib: inactive; LMP1 NFkB inh: inactive

Results for COc1ccc(/C=C/c2ccc3cccc(O)c3n2)c(OC)c1OC ?
HSF-1 act: inactive; TROY signal inh: inactive; HSP90 inh: inactive; TWEAK-Fn14 inh: 81; HSF1 inhib: inactive; LMP1 NFkB inh: inactive

Results for COc1ccc(-n2c(Cc3cccn3C)nnc2SCC(=O)Nc2cc(Cl)ccc2OC)cc1 ?
HSF-1 act: inactive; TROY signal inh: inactive; HSP90 inh: inactive; TWEAK-Fn14 inh: 62.3; HSF1 inhib: inactive; LMP1 NFkB inh: inactive

What do the screens show for `Cc1ccn2cc(CSc3ccccc3)nc2c1`?
HSF-1 act: 52.9; TROY signal inh: inactive; HSP90 inh: inactive; TWEAK-Fn14 inh: inactive; HSF1 inhib: inactive; LMP1 NFkB inh: inactive

What do the screens show for `N#Cc1ccc(NCC(=O)Nc2ccc3c(c2)OCCO3)cc1`?
HSF-1 act: inactive; TROY signal inh: inactive; HSP90 inh: inactive; TWEAK-Fn14 inh: inactive; HSF1 inhib: inactive; LMP1 NFkB inh: inactive

How did CC(C)(C)NC(=O)C1c2ccccc2OCC(=O)N1Cc1ccc2c(c1)OCO2 (stereo not given) do in these assays?
TROY signal inh: inactive; TWEAK-Fn14 inh: inactive

How did CN(C)c1ccc(C2Nc3ccccc3C(=O)N2CCCN2CCOCC2)cc1 (stereo not given) do in these assays?
HSF-1 act: inactive; TROY signal inh: inactive; HSP90 inh: inactive; TWEAK-Fn14 inh: 56; HSF1 inhib: -68; LMP1 NFkB inh: inactive

Bioassay records (PubChem BioAssay)
